Measured values reported in PubChem BioAssay (NCATS).
Results filed as inconclusive are left out. A number with no mark means an inactive call. Active and inactive are the calls of the source. The call rests on the fitted dose curve.

biological target: Peroxisome proliferator-activated receptor delta (Homo sapiens) (UniProt Q03181); test: qHTS assay for small molecule agonists of peroxisome proliferator-activated receptor delta signaling (AID 588534); conditions: HEK293T PPARdelta-UAS-bla, beta-lactamase ratio, 18 h; series mostly up to 76.7 µM; activation: at the top concentration;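 further: 0% = DMSO basal wells and 100% = positive control agonist at 10 µM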
Sequence (Q03181 whole entry, looked up): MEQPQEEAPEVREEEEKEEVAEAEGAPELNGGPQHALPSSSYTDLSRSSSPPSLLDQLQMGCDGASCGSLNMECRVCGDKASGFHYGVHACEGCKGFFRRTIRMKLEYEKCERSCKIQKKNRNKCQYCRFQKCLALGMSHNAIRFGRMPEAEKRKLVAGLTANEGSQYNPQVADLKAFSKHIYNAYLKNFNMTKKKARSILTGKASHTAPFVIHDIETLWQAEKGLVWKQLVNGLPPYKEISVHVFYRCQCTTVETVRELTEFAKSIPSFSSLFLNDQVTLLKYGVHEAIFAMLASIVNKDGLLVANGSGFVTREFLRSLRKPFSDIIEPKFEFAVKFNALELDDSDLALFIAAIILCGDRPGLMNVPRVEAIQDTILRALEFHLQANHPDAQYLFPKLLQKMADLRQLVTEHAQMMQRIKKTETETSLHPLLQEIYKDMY
Procedure, shortened: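 Cells carrying a PPAR-delta beta-lactamase reporter were treated with compounds for 18 h at 37 °C in agonist mode. CCF4 fluorescence was read after 2 h; EC50 and efficacy from Hill fits.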

Row | SMILES | outcome | activation [%]
1 | OCCNCCO | inactive | 
2 | O=[N+]([O-])c1ccc(Cl)cc1Cl |  | 4.65
3 | COC(=O)C(C)Oc1ccc(Oc2ncc(C(F)(F)F)cc2Cl)cc1 (stereo not given) |  | -11.1
4 | Cc1ccc(C(C)(C)C)cc1 |  | 1.93
5 | CCCC(=O)OC(=O)CCC | inactive | 
6 | O=C=NC1CCC(CC2CCC(N=C=O)CC2)CC1 (stereo not given) |  | 1.82
7 | O=C1OC(=O)c2cc([N+](=O)[O-])ccc21 |  | 3.63
8 | Nc1ccc([N+](=O)[O-])c(N)c1 |  | 11.9
9 | CCOC(=O)C1=NN(c2ccc(Cl)cc2Cl)C(C)(C(=O)OCC)C1 (stereo not given) |  | 2.37
10 | CCCCC(CC)COC(C)=O (stereo not given) |  | -1.66
11 | Oc1cc2c(cc1O)[C@H]1c3ccc(O)c(O)c3OC[C@@]1(O)C2 |  | -4.97
12 | CC(C)(C)c1ccc(OCC2CO2)cc1 (stereo not given) |  | 3.41
13 | COC(OC)(C(=O)c1ccccc1)c1ccccc1 |  | 7.67
14 | Cc1cccc(C)c1O |  | 2.41
15 | O=C(O)CC(C(=O)O)C(CC(=O)O)C(=O)O (stereo not given) | inactive | 
16 | Cc1cccc(C(=O)O)c1[N+](=O)[O-] |  | 6.01
17 | O=[N+]([O-])c1cccc(C(F)(F)F)c1 |  | 2.45
18 | CC1CCCO1 (stereo not given) |  | -10
19 | CCCCN(CCCC)CCCC |  | -2.53
20 | CC(C)(O)CCC(C)(C)O |  | 0.668

Row | SMILES | outcome | activation [%]
21 | CCCCOCCOCCSC#N |  | -11.7
22 | CCCCCCCCC(=O)O |  | 0.447
23 | O=[N+]([O-])c1c(Cl)cc(Cl)cc1Cl |  | 7.3
24 | CCC(C)c1ccccc1O (stereo not given) | inactive | 
25 | CC=C(Cl)Cl |  | 0.326
26 | O=C1CCC(C2CCCCC2)CC1 |  | 1.85
27 | ICCc1ccccc1 |  | 2.06
28 | COC(=O)CS |  | 3.74
29 | CCCCCCCCN |  | 4.19
30 | Cc1cccc2sc(N)nc12 |  | 2.52
31 | CC(=O)OC1CCC(C(C)(C)C)CC1 (stereo not given) |  | 2.6
32 | C=C(C)C(=O)OCCC[Si](Cl)(Cl)Cl |  | -0.262
33 | c1ccsc1 |  | 0.747
34 | O=C(OCC1CCC2OC2C1)C1CCC2OC2C1 (stereo not given) |  | -0.235
35 | CC1=CC(=O)CC(C)(C)C1 |  | 3.31
36 | Cc1cc(Nc2ccc(O)cc2)ccc1N |  | -2.68
37 | CCC(O)OCCCOC (stereo not given) |  | 4.52
38 | COS(C)(=O)=O |  | 9.94
39 | Nc1ccc2c(c1)C(=O)c1ccccc1C2=O | inactive | 
40 | CC(C)COC(=O)COc1cc(Cl)c(Cl)cc1Cl |  | -3.52
